Our source for the z-score and composite z-score values is PubChem BioAssay.

The structures appear in SMILES notation. Calls of active or inactive are those of the source.

A short description of experiment [1]: optical density shifts of acrAB sulA E. coli – strain DRC41, OD650, 48 h, E. coli filamentation inducer project, primary screen (AID 1152).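 Note: E. coli MC1000 strain DRC41 lacking acrAB efflux pump and sulA.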 As to conditions: higher = more signal, called active from +8 up or from −8 down.
Experiment [2] is described as follows: probe aLefty1 binding on compound microarray – biochemical, small-molecule microarray, 635/667 nm fluorescence, primary screen (AID 1153).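 Note: score merges spot fluorescence with signal-to-noise ratio from the scanned slide images.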 To be noted: higher = more signal.
A short description of experiment [3]: plasmodial surface anion channel blockers, osmotic lysis – cell-based, P. falciparum Indochina, OD700, 1 h, primary screen (AID 1154). As to conditions: P. falciparum Indochina infected RBC osmotic lysis, higher = more signal, called active from +8 up or from −8 down.
The nature of experiment [4]: plasmodial surface anion channel blockers, osmotic lysis – cell-based, P. falciparum Indochina, OD700, 2 h, primary screen (AID 1155).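 Note: lysis reports solute entry through the parasite surface anion channel PSAC.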 To be noted: P. falciparum Indochina infected erythrocytes, higher = more signal, called active from +8 up or from −8 down.
The nature of experiment [5]: changes in parasitized red cell lysis, either direction – P. falciparum Indochina, OD700, 3 h, PSAC antagonist project, primary screen (AID 1156). To be noted: P. falciparum-infected erythrocytes, osmotic lysis, higher = more signal, called active from +8 up or from −8 down.
Experiment [6] can be described thus: plasmodial surface anion channel blockers, osmotic lysis – cell-based, P. falciparum Indochina, OD700, 18 h, primary screen (AID 1157). As to conditions: P. falciparum Indochina infected erythrocytes, osmotic lysis OD700, 18 h; higher = more signal, called active from +8 up or from −8 down.
A short description of experiment [7]: S6 kinase pathway phospho-S6 level changes – cell-based, A549, cytoblot, luminescence, serum-stimulated, primary screen (AID 1158).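 Note: serum-stimulated A549 lung adenocarcinoma cells; signal is phosphorylated S6 detected by cytoblot immunostaining with HRP secondary.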 To be noted: 5 h, higher = more signal.
Experiment [8] deals with NADPH oxidase 2 (Homo sapiens) (UniProt P04839). Kind of experiment: compounds shifting NOX2 Amplex Red fluorescence – cell-based, HEK293-NOX2, PMA-stimulated, NOX inhibitor project, primary screen (AID 1159). Note: test concentration not given here. To be noted: 45 min, higher = more signal, called active from +8 up or from −8 down.
Sequence of NADPH oxidase 2 (Homo sapiens) (P04839 whole entry, looked up): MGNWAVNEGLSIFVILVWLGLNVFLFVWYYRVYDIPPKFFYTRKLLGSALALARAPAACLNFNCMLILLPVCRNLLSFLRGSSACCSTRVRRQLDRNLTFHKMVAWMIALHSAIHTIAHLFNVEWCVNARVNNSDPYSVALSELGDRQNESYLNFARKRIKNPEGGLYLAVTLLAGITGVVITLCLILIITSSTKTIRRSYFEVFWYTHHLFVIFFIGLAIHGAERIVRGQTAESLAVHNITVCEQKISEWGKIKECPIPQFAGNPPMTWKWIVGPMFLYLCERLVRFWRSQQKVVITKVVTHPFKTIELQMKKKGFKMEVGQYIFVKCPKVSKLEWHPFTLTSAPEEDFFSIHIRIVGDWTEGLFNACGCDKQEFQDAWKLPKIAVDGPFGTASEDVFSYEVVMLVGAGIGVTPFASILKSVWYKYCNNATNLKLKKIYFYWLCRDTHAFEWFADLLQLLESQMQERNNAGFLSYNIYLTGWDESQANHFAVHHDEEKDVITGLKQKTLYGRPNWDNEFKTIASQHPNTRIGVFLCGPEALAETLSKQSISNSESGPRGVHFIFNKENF
The target of experiment [9] is NADPH oxidase 4 (Homo sapiens) (UniProt Q9NPH5). Kind of experiment: compounds shifting NOX4 Amplex Red fluorescence – cell-based, HEK293-NOX4, tetracycline-induced, NOX inhibitor project, primary screen (AID 1160). As to conditions: HEK293-NOX4, Amplex Red H2O2 fluorescence, 45 min; higher = more signal, called active from +8 up or from −8 down.
Sequence of NADPH oxidase 4 (Homo sapiens) (Q9NPH5 whole entry, looked up): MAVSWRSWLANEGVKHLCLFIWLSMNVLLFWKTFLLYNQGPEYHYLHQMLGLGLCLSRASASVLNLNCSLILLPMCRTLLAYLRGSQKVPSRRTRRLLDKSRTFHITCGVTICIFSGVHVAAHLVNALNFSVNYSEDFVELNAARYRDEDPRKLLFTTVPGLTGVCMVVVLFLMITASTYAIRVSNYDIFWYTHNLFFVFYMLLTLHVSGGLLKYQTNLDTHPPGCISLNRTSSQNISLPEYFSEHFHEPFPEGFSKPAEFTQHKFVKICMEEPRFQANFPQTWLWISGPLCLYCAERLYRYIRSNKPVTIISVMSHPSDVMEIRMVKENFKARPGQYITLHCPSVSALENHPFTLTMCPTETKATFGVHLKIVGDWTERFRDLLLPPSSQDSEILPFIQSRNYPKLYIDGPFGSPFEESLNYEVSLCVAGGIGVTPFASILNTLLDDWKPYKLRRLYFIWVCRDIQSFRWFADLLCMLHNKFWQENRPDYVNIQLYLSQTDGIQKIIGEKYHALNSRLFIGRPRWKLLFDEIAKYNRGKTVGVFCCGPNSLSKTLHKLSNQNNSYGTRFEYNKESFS
Experiment [10] has as its target NADPH oxidase 5 (Homo sapiens) (UniProt Q96PH1). Kind of experiment: compounds shifting NOX5 Amplex Red fluorescence – cell-based, HEK293-NOX5, NOX inhibitor project, primary screen (AID 1161). To be noted: HEK293-NOX5, ionomycin, 45 min, higher = more signal.
Experiment [11] in a line: compound effects on lung adenocarcinoma cell viability – A549, calcein-AM fluorescence, 48 h, basal, profiling panel (AID 1162). Note: test concentration not given here. To be noted: higher = more signal.
Experiment [12] can be described thus: compound effects on differentiated 3T3-L1 adipocyte viability – cell-based, 3T3-L1 adipocytes, calcein-AM fluorescence, 48 h, basal, profiling panel (AID 1163). Note: test concentration not given here. To be noted: 3T3-L1 adipocytes viability, higher = more signal.
Experiment [13] is described as follows: compound effects on hepatocellular carcinoma cell viability – HepG2, calcein-AM fluorescence, 48 h, basal, profiling panel (AID 1164). Note: test concentration not given here. As to conditions: higher = more signal.
Experiment [14] can be described thus: compound effects on multiple myeloma cell viability – MM1S, calcein-AM fluorescence, 48 h, basal, profiling panel (AID 1165).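 Note: viability of MM1S multiple myeloma cells under basal unstimulated conditions; test concentration not given here.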 To be noted: higher = more signal.
Experiment [15] is described as follows: calcein-AM signal in unstimulated myeloma cells – cell-based, calcein-AM fluorescence, 48 h, PK04 Diversity Set, profiling panel (AID 1166).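 Note: cells grown under basal conditions without added stimulus; test concentration not given here.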 To be noted: RPMI8226 myeloma viability, higher = more signal.
Experiment [16] in a line: JC-1 mitochondrial signal, unstimulated HepG2 cells – cell-based, JC-1 fluorescence, 24 h, 100 nL compound, profiling panel (AID 1167). Note: test concentration not given here. To be noted: HepG2 mitochondrial potential, higher = more signal.
A short description of experiment [17]: JC-1 mitochondrial signal, unstimulated adipocytes – cell-based, JC-1 fluorescence, 3T3-L1 adipocytes, 24 h, 100 nL compound, profiling panel (AID 1168). Note: test concentration not given here. As to conditions: JC-1 mitochondrial fluorescence, higher = more signal, called active from +8 up or from −8 down.
Experiment [18] is described as follows: JC-1 mitochondrial signal, unstimulated myeloma cells – cell-based, JC-1 fluorescence, RPMI8226, 24 h, 100 nL compound, profiling panel (AID 1169). Note: test concentration not given here. To be noted: JC-1 mitochondrial potential fluorescence, higher = more signal.
Experiment [19] is described as follows: JC-1 mitochondrial signal, unstimulated MM1S myeloma – cell-based, JC-1 fluorescence, 24 h, 100 nL compound, profiling panel (AID 1170). Note: test concentration not given here. As to conditions: MM1S mitochondrial potential, higher = more signal.
Experiment [20] is described as follows: resazurin metabolic signal in A549 cells – cell-based, resazurin fluorescence, 24 h, PK04 Diversity Set, profiling panel (AID 1171). Note: test concentration not given here. To be noted: A549 viability, higher = more signal, called active from +8 up or from −8 down.

Sequence of NADPH oxidase 5 (Homo sapiens) (Q96PH1 whole entry, looked up): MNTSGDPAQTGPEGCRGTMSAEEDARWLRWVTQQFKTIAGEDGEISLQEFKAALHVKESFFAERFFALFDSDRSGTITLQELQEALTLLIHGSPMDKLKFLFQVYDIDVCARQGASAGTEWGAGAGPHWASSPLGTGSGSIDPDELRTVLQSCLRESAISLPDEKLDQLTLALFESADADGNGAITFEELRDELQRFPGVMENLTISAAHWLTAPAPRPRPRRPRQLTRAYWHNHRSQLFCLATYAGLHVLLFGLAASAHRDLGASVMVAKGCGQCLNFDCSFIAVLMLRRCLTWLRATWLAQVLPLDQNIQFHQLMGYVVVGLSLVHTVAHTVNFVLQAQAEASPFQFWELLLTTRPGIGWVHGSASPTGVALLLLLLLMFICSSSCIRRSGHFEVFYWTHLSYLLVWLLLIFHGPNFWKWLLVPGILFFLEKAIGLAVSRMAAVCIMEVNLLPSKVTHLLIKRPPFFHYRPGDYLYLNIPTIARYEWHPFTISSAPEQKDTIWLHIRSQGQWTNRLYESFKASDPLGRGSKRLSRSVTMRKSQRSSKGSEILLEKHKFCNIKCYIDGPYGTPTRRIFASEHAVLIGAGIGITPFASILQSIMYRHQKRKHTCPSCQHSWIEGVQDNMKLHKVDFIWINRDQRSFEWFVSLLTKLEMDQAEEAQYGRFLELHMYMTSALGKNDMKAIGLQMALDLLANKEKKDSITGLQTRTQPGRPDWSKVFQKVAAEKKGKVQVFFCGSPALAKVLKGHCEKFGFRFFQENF

With `COc1ccc([Si](C)(C)[C@@H]2[C@@H](CC(=O)N3Cc4ccccc4C[C@H]3CO)O[C@]3(C(=O)N(Cc4ccc(N5CCOC5=O)cc4)c4ccccc43)[C@H]2C)cc1`, the z-score is 0.378 (inactive) in [1]; 8.18 (active) in [3]; 1.59 (inactive) in [4]; 0.374 (inactive) in experiment [5]; 0.892 (inactive) in experiment [6]; 0.982 in experiment [7]. Further, the z-score is 0.393 (inactive) in experiment [8]; 1.15 (inactive) in experiment [9]; 1.88 in experiment [10]; 0.369 in [11]; 0.704 in experiment [12]; 0.115 in experiment [13]. For the same compound, the z-score in [14] was -1.07; in experiment [15], -0.876; in experiment [16], 0.966; in experiment [17] it was 1 (inactive); in experiment [18], -1.11; in experiment [19], 0.359. Besides, in experiment [20], the z-score was -0.674 (inactive). In experiment [2], the composite z-score is -0.0868.
For the compound `C[C@]1(C(=O)O)c2ccccc2C(=O)N(Cc2cc(F)cc(C(F)(F)F)c2)[C@H]1c1ccc(CO)cc1`, the z-score in experiment [1] is -0.169 (inactive); in experiment [3], 2.63 (inactive); in experiment [4], -0.0481 (inactive); in experiment [5], -0.992 (inactive); in experiment [6] it was -0.927 (inactive); in [7] it was 1.27. Further, the z-score in experiment [8] is 0.477 (inactive); in experiment [9] it was -1.43 (inactive); in experiment [10], -2.26; in experiment [11], 0.653; in experiment [12] it was 0.658; in [13] it was -0.577. The z-score was 0.471 in experiment [14]; 0.792 in experiment [15]; -0.23 in [16]; 0.235 (inactive) in experiment [17]; 0.383 in [18]; -0.703 in experiment [19]. Besides, the z-score in [20] was 1.27 (inactive). Further, in [2], the composite z-score is -0.261.
`Cc1ccc(S[C@]2(C(=O)NCc3ccccc3)CC(=O)N(Cc3ccccc3C(F)(F)F)[C@@H]2c2ccc(CO)cc2)cc1`: the z-score in experiment [1] is 0.995 (inactive); in experiment [3], 0.485 (inactive); in experiment [4], -0.797 (inactive); in [5], -1.37 (inactive); in experiment [6], -0.802 (inactive); in experiment [7], 1.24. The z-score was -1.69 (inactive) in [8]; 0.0366 (inactive) in [9]; -0.3 in experiment [10]; 0.653 in [11]; 0.269 in experiment [12]; 1.73 in [13]. Moreover, the z-score in [14] was 0.0811; in experiment [15] it was 1.36; in experiment [16], 0.779; in [17] it was 0.311 (inactive); in experiment [18], -0.0337; in [19] it was -0.216. Besides, the z-score in experiment [20] was -1.35 (inactive). This compound also came in with a composite z-score in [2] of -0.012.
For the compound `COCCOC(=O)N1C(=O)[C@@]2(c3cc(C#CCCO)ccc31)[C@H](C(N)=O)[C@H]1C(=O)O[C@H](c3ccccc3)[C@H](c3ccccc3)N1[C@@H]2c1ccccc1OCCO`, the z-score was -0.3 (inactive) in [1]; 12.2 (active) in experiment [3]; 2.47 (inactive) in experiment [4]; 1.99 (inactive) in experiment [5]; 0.68 (inactive) in [6]; 1.02 in [7]. The z-score was 1.51 (inactive) in [8]; 0.755 (inactive) in experiment [9]; 0.594 in experiment [10]; -0.21 in experiment [11]; -0.0387 in experiment [12]; -0.16 in [13]. Besides, the z-score was -1.87 in [14]; -2.92 in experiment [15]; -0.529 in experiment [16]; 0.181 (inactive) in experiment [17]; -0.821 in experiment [18]; -1.47 in experiment [19]. The z-score in experiment [20] is -0.191 (inactive). This compound also yielded a composite z-score in experiment [2] of -0.147.
